This note sets out measurements from PubChem BioAssay AID2546 (National Center for Advancing Translational Sciences (NCATS), 2010).

Screen size: about 310,000 compounds; about 11,000 (3.5%) were called active. Roughly 8% stayed inconclusive and do not appear here. Shown is part of a subset that was picked to be rich in actives. A number with no mark means an inactive call. Calls follow the shape of the dose curve; as a rule, active = well fitted inhibition curve with a large enough effect; inconclusive = small, poorly fitted or top-dose-only effect, or effect the other way; inactive = flat fitted curve, though single readings scatter.
% is scaled to controls: 0 for no effect and ±100 for the full control effect; potency is read from the fitted curve at half-maximal effect.

The nature of this test: VP16 counterscreen qHTS for inhibitors of ROR gamma transcriptional activity.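 Also: Gal4-VP16 expression switched on by copper sulfate through the metallothionein promoter; nearly all actives have a fitted effect of over 50% in size.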 Particulars: Drosophila S2 Gal4-VP16 UAS-luciferase, luminescence, 20 h; series mostly up to 53.6 µM; activity, negative = inhibition: at the top concentration. An excerpt:
NIH Molecular Libraries Probe Production Network [MLPCN]
NIH Chemical Genomics Center [NCGC]
Assay Provider: Dan Littman, New York University
The retinoic acid-related orphan receptor (ROR) gamma is a transcription factor that has a central role in the differentiation of Th17 cells, a subset of T helper cells that secrete the inflammatory cytokines IL-17, IL-17F, and IL-22. Th17 cells have been implicated in graft versus host disease, autoimmune disease and asthma. ROR gamma is induced in naive T helper cells in the presence of TGF-beta combined with IL-6, IL-21, or IL-23, and thereafter directs the expression of the Th17 lineage cytokines. To identify nonspecific inhibitors, a Drosophila Schneider cell line was stably transfected with two vectors: a gene expressing a fusion of the Gal4 DNA binding domain and VP16 transactivation domain under the control of the metallothionine promoter and a Photinus luciferase reporter regulated by the Gal4 binding site enhancer, UAS. […] Small molecule inhibitors that inhibit components common to the RORgt and VP16 assays, such as the Gal4 DNA binding domain or the UAS luciferase reporter, will be active in both assays and thus scored as nonspecific.
For screening, 600 cells in 4 uL/well were dispensed into white solid 1536-well plates (Grenier) using a solenoid-based dispenser. Following transfer of 23 nL compound or DMSO vehicle by a pin tool, the plates were incubated 1 hr at ambient temperature, and 1 uL/well copper sulfate (700 uM final concentration) was added. The plates were centrifuged 15 s at 1000 RPM and incubated 20 hr at ambient temperature. After addition of 1.5 uL Photinus luciferase detection reagent, the plates were incubated 10 min at ambient temperature and then read by a ViewLux (Perkin Elmer) to detect luminescence.
Turning to `Cn1c(Nc2cccc(Cl)c2)nc2ccccc21`, the “activity, negative = inhibition” value was -12.6%.

For `CCCNC(=O)c1cnc(-c2ccccc2)nc1-c1ccccc1`, the “activity, negative = inhibition” value is 14.3%.

With `COC(=O)c1cccc(C(=O)N2CCC(CCC(=O)NCc3ccc(F)cc3)CC2)c1`, the “activity, negative = inhibition” value is -1.98%.

As for `Cc1sc2ncn(CC(=O)NCCCC(=O)N(C)Cc3ccccc3)c(=O)c2c1C`, the “activity, negative = inhibition” value is 13.7%.

Take `Cn1c(=O)c(=O)n(C)c2cc(S(=O)(=O)CCC(=O)N3CCCCC3)ccc21`: the “activity, negative = inhibition” value was -5.3%.

Turning to `O=c1cc(-c2ccc(O)c(O)c2)oc2cccc(O)c12`, the Potency was 12.6 µM (active).

With `CCCn1c(NC(=O)C23CC4CC(CC(O)(C4)C2)C3)nc2ccccc21`, the Potency was 5.62 µM (active).

Turning to `COc1ccc(C)cc1N(C(=O)Cn1nnc(-c2ccc(C)o2)n1)C(C(=O)NC1CCCC1)c1ccncc1` (stereo not drawn), the “activity, negative = inhibition” value is 12.3%.

As to `CCOC(=O)c1c(NC(=O)c2ccc(S(=O)(=O)N(C)CC3CCCO3)cc2)sc2c1CC(C)(C)NC2(C)C` (stereo not drawn), the “activity, negative = inhibition” value is -4.31%.

For the compound `COc1ccc(NC(=O)CCS(=O)(=O)c2cc3c(cc2Cl)NC(=O)CO3)cc1OC`, the “activity, negative = inhibition” value is -4.94%.

Turning to `O=C(C1CCCN(S(=O)(=O)c2ccccc2)C1)N1CCN(c2ccc(F)cc2)CC1` (stereo not drawn), the “activity, negative = inhibition” value was -1.43%.

In the case of `CCN1C(=S)N[C@@H](CCc2ccccc2)[C@H](C(=O)OC)[C@H]1C`, the “activity, negative = inhibition” value is -15.7%.

Turning to `O=C1Nc2ccccc2/C1=C/c1ccnc2ccccc12`, the “activity, negative = inhibition” value is 16.7%.

Regarding `O=C(Nc1ccccc1)c1nnsc1S(=O)(=O)c1ccc(Cl)cc1`, the Potency is 11.2 µM (active).

For `CN1C/C(=C/c2cccs2)C(=O)/C(=C\c2cccs2)C1`, the “activity, negative = inhibition” value is 0.426%.

For the compound `Cn1nccc1C(=O)NC1CCCc2c1cnn2-c1ccccc1F` (stereo not drawn), the Potency was 1.41 µM (active).

Turning to `COc1ccc(/C=C2/C(=O)N(c3ccccc3)N=C2C)c(OC)c1`, the “activity, negative = inhibition” value was 0.974%.

Turning to `CN(NS(=O)(=O)c1cccs1)c1ncc(C(F)(F)F)cc1Cl`, the Potency was 5.01 µM (active).

As to `Cc1ccnc(NS(=O)(=O)c2ccc(NC(=O)c3oc4ccc(F)cc4c3C)cc2)n1`, the “activity, negative = inhibition” value is -12.4%.

For the compound `Cc1ccc(S(=O)(=O)Oc2ccc(/C=N/NC(=O)c3ccncc3)cc2)cc1`, the “activity, negative = inhibition” value is 6.78%.

Turning to `O=C(NCc1ccncc1)NC12CC3CC(CC(C3)C1)C2`, the “activity, negative = inhibition” value was 3%.

`COc1cc(/C=C/C(=O)O)cc(S(=O)(=O)Nc2ccccc2C(=O)NCCc2ccccc2)c1OC`: the “activity, negative = inhibition” value was -14%.

Consider `CNc1nc(-c2ccccc2OC)nc2ccccc12`, for which the “activity, negative = inhibition” value is -16.4%.

On to `COc1ccc(C(=O)Nc2ccccc2C(=O)NCc2ccco2)cc1`, for which the “activity, negative = inhibition” value is 5.86%.

With `CCc1ccc(-n2c(=S)sc3c(=O)n(-c4ccccc4OC)c(=S)[nH]c32)cc1`, the “activity, negative = inhibition” value is -8.14%.

For the compound `N#Cc1ccc(C(=O)Nc2cccc3cccnc23)c(F)c1`, the “activity, negative = inhibition” value is -9.47%.

In the case of `Cc1ccc(-c2cc(C(=O)NN)n[nH]2)o1`, the “activity, negative = inhibition” value is -7.13%.

In the case of `O=C(COc1ccc2c3c(c(=O)oc2c1)CCCC3)NCC(O)c1ccccc1` (stereo not drawn), the “activity, negative = inhibition” value was 4.21%.

With `CN1CCN(C(=O)c2cnn(-c3ccccc3)c2NC(=O)c2ccc([N+](=O)[O-])cc2)CC1`, the “activity, negative = inhibition” value is -10.9%.

For `O=C1c2ccccc2C(=O)N1CCOc1ccc(F)cc1`, the “activity, negative = inhibition” value is 3.46%.

Consider `Cc1csc(-c2coc3cc(O[C@@H]4O[C@H](CO)[C@@H](O)[C@@H](O)[C@H]4O)ccc3c2=O)n1`, for which the Potency is 15.8 µM (active).

As for `Cn1nccc1/C=N\NC(=O)c1ccc(Cl)cc1`, the “activity, negative = inhibition” value is -8.81%.

Turning to `CS(=O)(=O)N1CCc2cc(C(=O)Nc3ccccc3Br)ccc21`, the “activity, negative = inhibition” value was 24.9%.

Turning to `Cc1ccc(NC(=O)c2c(NC(=O)CCC(=O)O)sc3c2CCCCC3)cc1`, the “activity, negative = inhibition” value is 7.16%.

Consider `Fc1ccc2[nH]c3c(N4CCN(Cc5ccc6c(c5)OCO6)CC4)ncnc3c2c1`, for which the Potency is 7.08 µM (active).

As to `CCCCn1c(=S)[nH]c2ncccc2c1=O`, the Potency is 3.55 µM (active).

For `Cc1ccc(Nc2ncnc3c2cnn3C)c(C)c1`, the “activity, negative = inhibition” value is -3.95%.

On to `CC1CN(C(=S)Nc2ccccc2F)CC(C)O1` (stereo not drawn), for which the “activity, negative = inhibition” value is 0.303%.

Regarding `O=C(Nc1cccc(S(=O)(=O)Nc2ccc(Cl)cc2)c1)c1ccc2c(c1)OCCO2`, the Potency was 0.794 µM (active).

Regarding `Cc1ccc(/C=N/NC(=O)CNC(=O)COc2ccccc2)o1`, the “activity, negative = inhibition” value is 2.06%.

With `CCCCCCn1cc(C(=O)O)c(=O)c2cc(F)c(N3CCCCC3)cc21`, the “activity, negative = inhibition” value is -9.72%.

For the compound `O=C(N/N=C/c1cccc(Br)c1)c1ccc(N2CCCC2=O)cc1`, the “activity, negative = inhibition” value is 3.2%.

Take `Cc1ccc(O)c(NC(=O)c2cc(-c3ccco3)on2)c1`: the “activity, negative = inhibition” value was 5.28%.

With `COc1ccc(CCNC(=O)c2cnc(Cl)c(Cl)c2)cc1`, the “activity, negative = inhibition” value was -1.08%.

Regarding `Cc1c(CC(=O)NCC(=O)NCC(=O)O)c(=O)oc2cc3oc4c(c3cc12)CCCC4`, the “activity, negative = inhibition” value is -3.98%.

As to `CCn1c2ccccc2c2cc(NC(=S)N3CCOCC3)ccc21`, the Potency is 22.4 µM (active).

For `O=C(c1cc(C(=O)N2CCN(c3ccc(F)cc3)CC2)cc([N+](=O)[O-])c1)N1CCN(c2ccc(F)cc2)CC1`, the “activity, negative = inhibition” value is -15.2%.

On to `COc1ccc(NS(=O)(=O)c2cc(C(=O)Nc3ccccc3C(=O)O)ccc2C)cc1`, for which the “activity, negative = inhibition” value is -3.41%.

In the case of `CC(=O)Nc1ccc(NC(=O)[C@@H](NC(=O)c2cccc(C)c2)C(C)C)cc1`, the “activity, negative = inhibition” value is -0.828%.

Consider `CC(=O)c1c(C)oc2ccc(NS(=O)(=O)c3ccc(C(=O)O)cc3)cc12`, for which the “activity, negative = inhibition” value is 4.83%.

As to `O=S(=O)(c1ccc(Br)cc1)c1nc(-c2ccccc2)oc1N1CCOCC1`, the “activity, negative = inhibition” value is 7.68%.

Regarding `CCC1(C)Cc2c(sc3nnn(CC(=O)Nc4ccc(Cl)cc4)c(=O)c23)CO1` (stereo not drawn), the “activity, negative = inhibition” value was -0.473%.

As to `CCOC(=O)Cc1csc(NC(=O)CN(C)S(=O)(=O)c2ccc3c(c2)CCC(=O)N3)n1`, the Potency was 11.2 µM (active).

Turning to `Cc1cc(C)c(NC(=O)CSc2nc3ccncc3[nH]2)c(C)c1`, the “activity, negative = inhibition” value was -3.75%.

For the compound `CC(C)(C)C1CCC(=NNC(=O)c2cc(-c3ccccc3)n[nH]2)CC1` (stereo not drawn), the Potency was 20 µM (active).

As for `COc1cc(/C=C2\SC(=S)N(Nc3ncc(C(F)(F)F)cc3Cl)C2=O)cc(OC)c1OC`, the “activity, negative = inhibition” value was -11.4%.

With `CCOC(=O)CN/C=C(\C#N)c1ccc(F)cc1`, the activity, negative = inhibition is -4.69% [at 10 µM].

In the case of `O=C(CCCCCNC(=O)c1ccccc1)N/N=C/c1ccccc1`, the “activity, negative = inhibition” value is -1.19%.

Regarding `COCCNC(=S)N(CCc1c(C)[nH]c2ccc(C)cc12)Cc1cccnc1`, the “activity, negative = inhibition” value was 1.9%.

As for `COc1ccccc1C(=O)OCC(=O)NCCNC(=O)COC(=O)c1ccccc1OC`, the “activity, negative = inhibition” value was 10.1%.

Regarding `Cc1ccc(Cn2c(NC(=O)c3ccco3)nc3ccccc32)cc1`, the Potency is 1.58 µM (active).

As to `COc1ccc(-c2nn(-c3ccccc3)cc2C(=O)Nc2nccs2)cc1OC`, the Potency is 22.4 µM (active).

As for `O=C(c1ccccc1)N1CCN(C(=O)c2cc3nc(-c4ccccc4)cc(C(F)(F)F)n3n2)CC1`, the “activity, negative = inhibition” value is -8.68%.

In the case of `O=C(Nc1ccccc1-c1nc2ccccc2[nH]c1=O)c1cccs1`, the “activity, negative = inhibition” value is 4.25%.

In the case of `C=CCSc1nnc(N2C(=O)C(O)=C(C(=O)c3ccco3)C2c2ccc(F)cc2)s1` (stereo not drawn), the “activity, negative = inhibition” value was 0.533%.

`C/C=C/C=N/NC(=O)c1ccncc1`: the “activity, negative = inhibition” value is -9.63%.

As for `O=C1N/C(=N\N=C\c2ccco2)SC1Cc1ccc(F)cc1` (stereo not drawn), the Potency is 4.47 µM (active).

In the case of `COCCCNC(=S)NNC(=O)C(O)(c1ccccc1)c1ccccc1`, the “activity, negative = inhibition” value was 5.88%.
